The whole screen tested about 1,300 compounds, of which fewer than 10 were called active.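 How the source made its calls: active means fitted half-maximal dose AC50 no more than ten times the top valid tested dose, with luminescence dropping as dose rises; inconclusive means poor fit, or flat fit with 30 to 70% inhibition; inactive means the rest, signal increases included.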 The list is a sample of the results.
Test: luciferase inhibitors in kinase-free ADP detection – biochemical, luminescence, cherry-pick, set 02, artefact control for Dyrk1A inhibitor project, dose response (AID 588348);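 further: 0% = median of neutral control wells and -100% = median of positive control wells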
Conditions: ADP-Glo luciferase artifact assay, no Dyrk1A; series mostly up to 12 µM; activity change, negative = inhibition: at the top concentration

Activity change, negative = inhibition, inactive:
COc1c(O)cc2oc(-c3ccc(O)c(O)c3)cc(=O)c2c1O 6.57%
CCN(CC)c1ccc(NC(=O)CCc2nnc3ccc(N4CCCCC4)nn23)c(C)c1 9.92%
CCOC(=O)Cn1c(-c2cccnc2Cl)nc2ccccc21 8.46%
Cc1cc(/C=N/Nc2ccc([N+](=O)[O-])cn2)c(C)n1-c1cccc(C(=O)O)c1 8.55%
Cc1noc(C)c1-c1ccc2ncnc(NC(C)c3ccco3)c2c1 (configuration not stated) 10.7%
COc1ccc2c(Cl)c(C(=O)NCc3ccco3)sc2c1 2.94%
Cc1cccc(-c2nc(Nc3ccc(O)cc3)c3ccccc3n2)c1 8.32%
Oc1ccc(-c2nc3ccccc3nc2-c2ccc(O)cc2O)c(O)c1 6.7%
Oc1ccc(-c2[nH]ncc2-c2nc3ccccc3s2)c(O)c1 8.04%
NC(=S)c1ccc(C(N)=S)o1 8.12%
Nc1nonc1-n1nnc(C(=O)N/N=C\c2ccncc2)c1CN1CCCCC1 6.25%
C=C(C)Cn1c(N2CCN(CC)CC2)nc2c1c(=O)[nH]c(=O)n2C 8.26%
Nc1nc(SCc2ccc([N+](=O)[O-])cc2)c2ncn(C3OC(CO)C(O)C3O)c2n1 (configuration not stated) 7.11%
Nc1nc(NCCCN2CCOCC2)nc(Nc2ccccc2)c1[N+](=O)[O-] 7.41%
Cc1ccc(/C=C(\C#N)C(=O)Nc2cccc3ncccc23)o1 7.8%
CC(=O)Oc1ccc2c(c1)C(=O)c1ccccc1C2=O 8.92%
CCc1cc2c(NC3CCCC3)ncnc2s1 9.96%
COc1ccc(S(=O)(=O)N(C)C[C@H]2Oc3ccc(NS(=O)(=O)c4cccs4)cc3CC(=O)N([C@H](C)CO)C[C@H]2C)cc1 9.41%
COc1ccc2oc(N)c(C=O)c(=O)c2c1 7.76%
COc1ccc2[nH]c(C)c(CCN(Cc3cccs3)C(=S)Nc3ccccc3OC)c2c1 9.48%
NS(=O)(=O)c1ccc(-c2ccc(/C=C3\SC(=O)NC3=O)o2)cc1 5.57%
O=C(NC(Nc1nc2ccc([N+](=O)[O-])cc2s1)(C(F)(F)F)C(F)(F)F)c1ccccc1 18.5%
O=C1/C(=C/c2ccc3c(c2)OCO3)Oc2cc(OCC(=O)N3CC(O)C[C@H]3C(=O)O)ccc21 (some centres not stated) 11.8%
CCOc1cc(/C=C2\SC(N3CCCCC3)=NC2=O)ccc1O 7.18%
CCc1n[nH]c(=S)n1/N=C/c1c[nH]c2ccc(Br)cc12 7.76%
CC(=O)C1C(c2ccc(Cl)cc2)NC(=O)NC1(O)C(F)(F)F (configuration not stated) 6%
CC(=O)Nc1cccc(-c2cnc3ccccc3n2)c1 13.1%
Oc1ccc(-c2csc(Nc3cccnc3)n2)cc1 8.19%
CCOCCCNC(=O)C(NC(=O)c1ccc(=O)[nH]c1)c1ccc(Cl)cc1 (configuration not stated) 7.16%
CN1c2ccc(C=O)c3c(C=O)ccc(c23)N(C)C1(C)C 8.18%
O=C1N=C(N2CCc3ccccc3C2)S/C1=C\c1ccc(O)cc1 6.19%
O=C(NCCc1ccccc1)C1CCN(S(=O)(=O)c2ccc(Br)s2)CC1 11%
CCn1c(NC(=O)c2ccccc2)c(-c2cccs2)c(=O)c2ccccc21 7.02%
COc1cccc(C(=O)NNC(=O)/C=C/c2ccccc2)c1 9.62%
C[C@@H]1O[C@@H](OC[C@H]2O[C@@H](Oc3c(-c4ccc(O)cc4)oc4cc(O)cc(O)c4c3=O)[C@H](O)[C@@H](O)[C@@H]2O)[C@H](O)[C@H](O)[C@H]1O 10.5%
Cc1noc(NS(=O)(=O)c2ccc(NC(=O)c3oc4ccc(F)cc4c3C)cc2)c1C 8.7%
COc1cc(O)c2c(=O)c3c(O)c(O)ccc3oc2c1OC 7.64%

From PubChem BioAssay AID588348 (Broad Institute, 2011)
